# Data reported in PubChem BioAssay (Tox21).
# “And” between values parts separate entries of the source, which are not always exact repeats. Identical values can stand only once. Results filed as inconclusive are left out. Values without a mark were called inactive. The source made the active and inactive calls. Calls come from the whole dose curve; as a rule, active = well fitted cell-killing curve with a large enough effect in the repeat runs; inconclusive = weak or mixed curves, or effect the other way; inactive = no such curve, though single readings can be large or run the other way.
# Test: qHTS assay to identify small molecule antagonists of the glucocorticoid receptor (GR) signaling pathway - cell viability counter screen (AID 720693); note: nearly all actives have a fitted effect of over 55% in size
# Conditions: GR-bla HeLa viability, CellTiter-Glo luminescence, 18 h, with 5 nM dexamethasone present; series mostly up to 58.5 µM; viability change, negative = cytotoxic: at the top concentration
# % is set by controls: 0 for no effect and ±100 for the full control effect; potency is the fitted concentration of half-maximal effect.
Compound,"viability change, negative = cytotoxic",Potency
N#CC(Cl)(Cl)Cl,1.6%,
Cc1cccc(C#N)c1,-1.15%,
CC(Cl)(Cl)[N+](=O)[O-],-0.616%,
Nc1cc(Cl)ccc1O,-17.7%,
[O]=[Cd],,inactive
Nc1ccccc1Cl,-1.15%,
CCCCc1ccc(O)cc1,15%,
BrCCCCCCBr,-2.44%,
COc1cccc2c1cc([N+](=O)[O-])c1c(C(=O)O)cc3c(c12)OCO3,,12.3 µM (active)
O=C(O)c1ccc2[nH]cc(CCCCN3CC=C(c4ccccc4)CC3)c2c1,-10.4%,
C#C[C@]1(O)C=C[C@H]2[C@@H]3CCC4=CC(=O)CC[C@@H]4[C@H]3CC[C@@]21CC,-14.1%,
CN1CCC(O)(c2ccc(F)cc2)C(C(=O)c2ccc(F)cc2)C1 (stereo not given),-2.39%,
CCCSC(=O)N(CCC)CCC,6.52%,
CN(N=O)C(N)=O,6.61%,
C[C@H]1CCC[C@H](O)CCCCCc2cc(O)cc(O)c2C(=O)O1,,inactive
COc1cc(OC)nc(Oc2cccc(Oc3nc(OC)cc(OC)n3)c2C(=O)O)n1,8.67%,
CCNc1nc(NC(C)C)nc(OC)n1,-1.89%,
CCC(=O)c1ccccc1,-3.98%,

Compound,"viability change, negative = cytotoxic",Potency
CCCCOC(=O)c1ccccc1C(=O)O,-9.56%,
O=[N+]([O-])c1cccc2c([N+](=O)[O-])cccc12,-1.84% [at 78.9 µM],
Cc1ccccc1CO[C@@H]1C[C@@]2(C(C)C)CC[C@]1(C)O2,-4.4%,
COC(=O)C(c1ccccc1)C1CCCCN1 (stereo not given),,inactive
Cc1cnc[nH]1,0.473%,
CCOP(=S)(OCC)Oc1ncn(-c2ccccc2)n1,1.37%,
c1cc[c]([Hg][c]2ccccc2)cc1,17%,
Nc1cc2c3c(c1)C(c1ccccc1)=N[C@@H](NC(=O)c1cccnc1)C(=O)N3CC2,7.24%,
CNC(=O)Oc1ccccc1C1OCCO1,-16.5%,
CC1=C(C(=O)Nc2ccccc2)S(=O)(=O)CCO1,-20.6%,
COCC(=O)N(c1c(C)cccc1C)N1CCOC1=O,-4.21%,
CCCCOP(=O)(O)OCCCC,0.343%,
NC(=S)C(N)=S,-5.53%,
CC(C)CC#N,-1.27% [at 78.9 µM],
O=C1c2ccccc2C(=O)c2ccccc21,-8.97%,
COc1ncc(F)c2nc(S(=O)(=O)Nc3c(F)cccc3F)nn12,2.02%,
CC1(C)C(=O)NC(=O)NC1=O,-0.619%,

# Test: qHTS assay for identifying genotoxic compounds that show differential cytotoxicity against isogenic chicken DT40 cell lines with known DNA damage response pathways - wild type cell line (AID 743012); note: nearly all actives have a fitted effect of over 60% in size
# Conditions: DT40 wild type chicken cells viability, CellTiter-Glo, 40 h; series mostly up to 68.4 µM; activity change, negative = cytotoxicity: at the top concentration
# In short: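 Wild-type DT40 cells (300/well) exposed to compounds for 40 hours at 37 C/5% CO2. Viability read by CellTiter-Glo luminescence after 30 min at room temperature.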
Compound,"activity change, negative = cytotoxicity",Potency
N#CC(Cl)(Cl)Cl,3.04%,
Cc1cccc(C#N)c1,8.74%,
CC(Cl)(Cl)[N+](=O)[O-],0.224%,
Nc1cc(Cl)ccc1O,,14.9 µM (active)
[O]=[Cd],1.79%,
Nc1ccccc1Cl,1.26%,
CCCCc1ccc(O)cc1,-12.8%,
BrCCCCCCBr,12.8%,
COc1cccc2c1cc([N+](=O)[O-])c1c(C(=O)O)cc3c(c12)OCO3,,0.77 µM (active)
O=C(O)c1ccc2[nH]cc(CCCCN3CC=C(c4ccccc4)CC3)c2c1,-10.2%,
C#C[C@]1(O)C=C[C@H]2[C@@H]3CCC4=CC(=O)CC[C@@H]4[C@H]3CC[C@@]21CC,,23.7 µM (active)
CN1CCC(O)(c2ccc(F)cc2)C(C(=O)c2ccc(F)cc2)C1 (stereo not given),,9.44 µM (active)
CCCSC(=O)N(CCC)CCC,3.36%,
CN(N=O)C(N)=O,1.09%,
C[C@H]1CCC[C@H](O)CCCCCc2cc(O)cc(O)c2C(=O)O1,,18.8 µM (active) and 61.6 µM (active)
COc1cc(OC)nc(Oc2cccc(Oc3nc(OC)cc(OC)n3)c2C(=O)O)n1,20.5%,
CCNc1nc(NC(C)C)nc(OC)n1,11.1%,
CCC(=O)c1ccccc1,10.4%,

Compound,"activity change, negative = cytotoxicity",Potency
CCCCOC(=O)c1ccccc1C(=O)O,-5.21%,
O=[N+]([O-])c1cccc2c([N+](=O)[O-])cccc12,-2.19% [at 95 µM],
Cc1ccccc1CO[C@@H]1C[C@@]2(C(C)C)CC[C@]1(C)O2,,43.3 µM (active)
COC(=O)C(c1ccccc1)C1CCCCN1 (stereo not given),,inactive
Cc1cnc[nH]1,2.54%,
CCOP(=S)(OCC)Oc1ncn(-c2ccccc2)n1,,61.1 µM (active)
c1cc[c]([Hg][c]2ccccc2)cc1,,0.273 µM (active)
Nc1cc2c3c(c1)C(c1ccccc1)=N[C@@H](NC(=O)c1cccnc1)C(=O)N3CC2,-2.21%,
CNC(=O)Oc1ccccc1C1OCCO1,4.39%,
CC1=C(C(=O)Nc2ccccc2)S(=O)(=O)CCO1,,15.3 µM (active)
COCC(=O)N(c1c(C)cccc1C)N1CCOC1=O,0.997%,
CCCCOP(=O)(O)OCCCC,12.5%,
NC(=S)C(N)=S,-4.21%,
CC(C)CC#N,-2.1% [at 95 µM],
O=C1c2ccccc2C(=O)c2ccccc21,13.8%,
COc1ncc(F)c2nc(S(=O)(=O)Nc3c(F)cccc3F)nn12,24.7%,
CC1(C)C(=O)NC(=O)NC1=O,-24.7%,
